Source: PubChem BioAssay (Tox21)
Inconclusive results are not listed. Calls of active or inactive are those of the source. Unless noted, calls come from the whole dose curve.

Legend:
[1] = Nuclear factor erythroid 2-related factor 2/antioxidant responsive element (Nrf2/ARE) small molecule agonists: qHTS cell viability counter screen in human keratinocytes (AID 1919968; active = well fitted curve in the direction sought with a large enough effect in the repeat runs; an effect the other way counts as inactive or inconclusive; note: nearly all actives have a fitted effect of over 55% in size)
In short: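 KeratinoSens HaCaT cells, 1,500/well, preincubated 5 h, then exposed to compounds in DMSO for 23 h at 37 C/5% CO2. Viability read as CellTiter-Fluor fluorescence after 1 h, in the same wells as the ARE-luciferase read.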

[2] = target: Gonadotropin-releasing hormone receptor (Homo sapiens) (UniProt P30968); assay: Human gonadotropin-releasing hormone receptor (GnRHR) small molecule agonists, calcium flux assay in GnRHR-HEK293 cells (AID 1920063); note: nearly all actives have a fitted effect of over 35% in size
Chain of Gonadotropin-releasing hormone receptor (Homo sapiens) (P30968 whole entry, looked up): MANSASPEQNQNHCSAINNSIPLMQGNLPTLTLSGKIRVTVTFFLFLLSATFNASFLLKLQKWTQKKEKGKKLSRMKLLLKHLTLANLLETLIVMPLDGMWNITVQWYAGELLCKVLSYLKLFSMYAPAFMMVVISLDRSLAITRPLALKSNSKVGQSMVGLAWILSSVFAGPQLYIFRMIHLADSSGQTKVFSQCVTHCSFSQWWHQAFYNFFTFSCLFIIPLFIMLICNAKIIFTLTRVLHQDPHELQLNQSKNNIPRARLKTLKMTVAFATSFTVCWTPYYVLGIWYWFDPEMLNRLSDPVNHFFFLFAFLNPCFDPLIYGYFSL
In short: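 HEK293 cells stably expressing human GnRHR were dye-loaded for 1 h at 37 C. Compound was added in agonist mode and fluorescence (Ex/Em 480/540) recorded kinetically for 3 min. Fifteen concentrations, triplicates.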

[3] = target: KiSS-1 receptor (Homo sapiens) (UniProt Q969F8); assay: Human kisspeptin (KISS1R) small molecule agonists, calcium flux assay in KISS1R-HEK293 cells (AID 1920064; active = well fitted curve in the direction sought with a large enough effect in the repeat runs; an effect the other way counts as inactive or inconclusive)
Chain of KiSS-1 receptor (Homo sapiens) (Q969F8 whole entry, looked up): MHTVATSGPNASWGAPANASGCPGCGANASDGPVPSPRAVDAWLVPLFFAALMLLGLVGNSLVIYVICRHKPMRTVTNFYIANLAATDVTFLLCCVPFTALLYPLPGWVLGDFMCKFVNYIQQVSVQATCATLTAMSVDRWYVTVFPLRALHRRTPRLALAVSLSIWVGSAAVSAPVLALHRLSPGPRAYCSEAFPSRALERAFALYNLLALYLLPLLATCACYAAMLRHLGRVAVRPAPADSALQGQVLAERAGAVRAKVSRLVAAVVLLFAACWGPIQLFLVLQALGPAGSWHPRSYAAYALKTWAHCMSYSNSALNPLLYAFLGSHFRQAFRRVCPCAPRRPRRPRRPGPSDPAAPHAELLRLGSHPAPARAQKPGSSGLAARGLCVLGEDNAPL
In short: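 HEK293 cells stably expressing human KISS1R were loaded with calcium dye for 1 h at 37 C, then given compound; fluorescence (Ex/Em 480/540) was read kinetically for 3 min. Fifteen concentrations, triplicate.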

[4] = G protein-coupled receptor (GPCR) small molecule agonists, calcium flux assay: HEK293 wild type cell line counter screen (AID 1920065)
In short: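 Wild-type HEK293 cells plated 18 h, loaded with calcium dye 1 h at 37 C, then compounds added in agonist mode (ATP as positive control). Kinetic fluorescence Ex/Em 480/540 recorded 3 min at 1 sec intervals; 15 concentrations, triplicate.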

[5] = p53 small molecule agonists, cell-based qHTS assay with human liver microsomes: qHTS cell viability counter screen (AID 1963579); note: nearly all actives have a fitted effect of over 45% in size
In short: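 After the 460/530 nm beta-lactamase read, CellTiter-Glo was added to the same wells and luminescence measured after 30 min at room temperature, giving viability of p53RE-bla cells treated 16 h with compounds plus microsomes and NADPH.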

[6] = p53 small molecule agonists, cell-based qHTS assay with rat liver microsomes: qHTS cell viability counter screen (AID 1963580); note: nearly all actives have a fitted effect of over 45% in size
In short: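 HCT-116 p53RE-bla, 4,000 cells/well, 5 h pre-incubation; cpd + rat liver microsomes 0.5 mg/mL + NADPH 0.5 mg/mL (final); 16 h, 37 C; CellTiter-Glo, 30 min RT; luminescence.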

[7] = p53 small molecule agonists, cell-based qHTS assay: qHTS cell viability counter screen (AID 1963581); note: nearly all actives have a fitted effect of over 45% in size
In short: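 p53RE-bla HCT-116 cells, compounds added 5 h after plating and incubated 16 h at 37 C. Cytotoxicity measured in the same wells as intracellular ATP by CellTiter-Glo luminescence after 30 min at room temperature.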

[8] = target: 5-hydroxytryptamine receptor 2A (Homo sapiens) (UniProt P28223); assay: 5-hydroxytryptamine receptor 2A (HTR2A) small molecule antagonists, cell-based qHTS assay (AID 1963586); note: nearly all actives have a fitted effect of over 45% in size
Chain of 5-hydroxytryptamine receptor 2A (Homo sapiens) (P28223 whole entry, looked up): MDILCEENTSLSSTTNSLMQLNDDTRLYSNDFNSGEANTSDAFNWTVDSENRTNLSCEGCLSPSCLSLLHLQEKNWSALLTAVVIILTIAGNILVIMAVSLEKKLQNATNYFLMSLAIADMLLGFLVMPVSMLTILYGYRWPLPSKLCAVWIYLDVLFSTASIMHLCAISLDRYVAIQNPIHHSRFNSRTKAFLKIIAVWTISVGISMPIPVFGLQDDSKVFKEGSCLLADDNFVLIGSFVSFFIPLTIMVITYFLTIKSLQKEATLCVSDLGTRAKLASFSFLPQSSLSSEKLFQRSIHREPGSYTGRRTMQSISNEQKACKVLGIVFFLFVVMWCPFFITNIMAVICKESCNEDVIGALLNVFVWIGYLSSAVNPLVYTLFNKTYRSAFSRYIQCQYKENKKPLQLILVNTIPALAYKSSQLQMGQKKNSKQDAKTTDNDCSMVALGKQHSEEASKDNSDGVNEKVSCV
In short: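 Antagonist-mode intracellular calcium assay: DOI (4 nM) added after 5 min compound pre-incubation at room temperature to dye-loaded HTR2A-CHO cells. Fluorescence followed for 3 min, sampled every second.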

[9] = target: 5-hydroxytryptamine receptor 2A (Homo sapiens) (UniProt P28223); assay: 5-hydroxytryptamine receptor 2A (HTR2A) small molecule agonists, cell-based qHTS assay (AID 1963587); note: nearly all actives have a fitted effect of over 30% in size
In short: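 Kinetic calcium-flux fluorescence (2 min, 1 sec intervals) after compound addition in agonist mode. HTR2A-CHO cells were cultured 18 h, then dye-loaded 1 h at 37 C.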

[10] = target: Muscarinic acetylcholine receptor M1 (Homo sapiens) (UniProt P11229); assay: Cholinergic receptor muscarinic 1 (CHRM1) small molecule antagonists, cell-based qHTS assay (AID 1963588); note: nearly all actives have a fitted effect of over 40% in size
Chain of Muscarinic acetylcholine receptor M1 (Homo sapiens) (P11229 whole entry, looked up): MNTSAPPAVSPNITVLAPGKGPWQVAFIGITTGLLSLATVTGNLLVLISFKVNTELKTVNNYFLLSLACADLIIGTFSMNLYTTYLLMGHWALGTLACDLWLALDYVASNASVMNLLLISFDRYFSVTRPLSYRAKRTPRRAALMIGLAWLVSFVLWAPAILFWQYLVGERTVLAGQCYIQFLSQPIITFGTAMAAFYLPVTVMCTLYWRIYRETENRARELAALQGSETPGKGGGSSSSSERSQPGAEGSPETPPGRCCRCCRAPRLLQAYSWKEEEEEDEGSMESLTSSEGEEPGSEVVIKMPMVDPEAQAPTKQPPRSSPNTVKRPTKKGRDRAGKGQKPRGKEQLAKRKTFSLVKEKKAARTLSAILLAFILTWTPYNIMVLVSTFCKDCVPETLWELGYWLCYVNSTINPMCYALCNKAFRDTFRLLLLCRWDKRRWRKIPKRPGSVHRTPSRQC
In short: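 CHRM1-CHO calcium-flux assay, antagonist mode. Cells were seeded 18 h, dye-loaded 1 h at 37 C and given compound for 5 min at RT, then acetylcholine was added at 50nM. FDSS fluorescence was read 3 min; 15 concentrations, three runs.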

[11] = target: Muscarinic acetylcholine receptor M1 (Homo sapiens) (UniProt P11229); assay: Cholinergic receptor muscarinic 1 (CHRM1) small molecule agonists, cell-based qHTS assay (AID 1963589); note: nearly all actives have a fitted effect of over 35% in size
In short: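 CHO cells stably expressing human CHRM1 were loaded with calcium dye for 1 h at 37 C, then compound was added in agonist mode. Intracellular calcium fluorescence was followed kinetically at 1 s intervals. Fifteen concentrations were tested in three independent runs.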

[12] = cAMP Responsive Elements (CRE) small molecule antagonists, cell-based qHTS assay (AID 1963591; active = well fitted inhibition curve with a large enough effect in the signal ratio in the repeat runs, not every such curve was filed as active; the % refers to the signal ratio)
In short: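 CRE-bla HEK293T cells plated 18 h, then given compound plus NKH477 at 0.25 uM final for 3 h at 37C. Beta-lactamase reporter read with LiveBLAzer B/G FRET substrate after 2 h at room temperature.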

[13] = target: Beta-2 adrenergic receptor (Homo sapiens) (UniProt P07550); assay: Adrenergic beta2 receptor (ADRB2) small molecule antagonists, cell-based qHTS assay (AID 1963592); note: series mostly up to about 92 µM; nearly all actives have a fitted effect of over 50% in size
Chain of Beta-2 adrenergic receptor (Homo sapiens) (P07550 whole entry, looked up): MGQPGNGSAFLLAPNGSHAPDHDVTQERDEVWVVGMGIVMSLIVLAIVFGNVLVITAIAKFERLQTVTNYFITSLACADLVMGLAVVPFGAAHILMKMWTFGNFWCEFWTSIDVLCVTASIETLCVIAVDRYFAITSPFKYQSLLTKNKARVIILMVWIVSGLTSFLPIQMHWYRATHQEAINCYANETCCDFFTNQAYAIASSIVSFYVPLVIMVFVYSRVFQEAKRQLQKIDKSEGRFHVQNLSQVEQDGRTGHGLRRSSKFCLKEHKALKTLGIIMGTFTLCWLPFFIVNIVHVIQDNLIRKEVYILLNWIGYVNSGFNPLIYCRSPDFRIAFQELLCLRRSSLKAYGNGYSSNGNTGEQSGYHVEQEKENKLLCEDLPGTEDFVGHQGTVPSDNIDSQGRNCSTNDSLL
In short: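 Cells (CHO, stable ADRB2 overexpression) incubated 18-20hr at 37C; compounds added from DMSO; agonist mix (1nM isoproterenol, 100uM IBMX, 25uM Ro-20-1724) added; 0.5hr RT; d2-cAMP and anti-cAMP-cryptate added; 1hr RT; 665/615 nm read.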

[14] = target: Beta-2 adrenergic receptor (Homo sapiens) (UniProt P07550); assay: Adrenergic beta2 receptor (ADRB2) small molecule agonists, cell-based qHTS assay (AID 1963593);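 note: CHO cells stably overexpressing human ADRB2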
In short: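 CHO cells stably over-expressing ADRB2 were plated overnight at 37C, then dosed with compounds plus a stimulation mix containing 100uM IBMX and 25uM Ro-20-1724 for 0.5hr at room temperature. cAMP was measured by HTRF competition, 1hr.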

[15] = target: D(2) dopamine receptor (Homo sapiens) (UniProt P14416); assay: Dopamine D2 receptor (DRD2) small molecule agonists, cell-based qHTS assay (AID 1963594); note: nearly all actives have a fitted effect of over 35% in size
Chain of D(2) dopamine receptor (Homo sapiens) (P14416 whole entry, looked up): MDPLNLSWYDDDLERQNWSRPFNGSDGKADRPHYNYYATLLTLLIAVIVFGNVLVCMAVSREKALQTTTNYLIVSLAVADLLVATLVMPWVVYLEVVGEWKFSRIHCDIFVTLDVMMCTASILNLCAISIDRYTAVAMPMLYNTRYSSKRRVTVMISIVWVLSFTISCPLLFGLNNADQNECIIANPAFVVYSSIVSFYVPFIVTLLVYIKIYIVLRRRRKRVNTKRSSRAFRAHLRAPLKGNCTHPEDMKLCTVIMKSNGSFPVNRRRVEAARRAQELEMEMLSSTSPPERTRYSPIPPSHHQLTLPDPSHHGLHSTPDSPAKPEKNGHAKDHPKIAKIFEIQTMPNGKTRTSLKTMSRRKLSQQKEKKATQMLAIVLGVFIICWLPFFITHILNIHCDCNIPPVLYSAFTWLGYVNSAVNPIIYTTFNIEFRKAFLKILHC
In short: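 cAMP accumulation in DRD2-HEK293 cells measured by HTRF after 1 h detection; compounds added 10 min before NKH477 (200nM […]) forskolin-analogue stimulation, 30 min at room temperature, with Ro20-1724 present at 0.1 mM final.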

[16] = target: D(2) dopamine receptor (Homo sapiens) (UniProt P14416); assay: Dopamine D2 receptor (DRD2) small molecule antagonists, cell-based qHTS assay (AID 1963595; active = well fitted inhibition curve with a large enough effect in the signal ratio in the repeat runs, with a control signal flat; the % refers to the signal ratio)
In short: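 Readout: HTRF cAMP, cAMP-d2 competing with cellular cAMP for anti-cAMP cryptate, read after 1 h. Cells: DRD2-HEK293. Conditions: 0.1 mM Ro20-1724, 12 nM quinpirole, 200 nM NKH477, 30 min RT.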

[17] = p53 small molecule agonists, cell-based qHTS assay with human liver microsomes (AID 1963577);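 note: p53 response element beta-lactamase reporter cells with liver microsomes plus NADPH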
In short: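 Steps: plate p53RE-bla cells, incubate 5 h at 37 C; add compound in DMSO; add microsomes (0.5 mg/mL final) and NADPH (0.5 mg/mL final); incubate 16 h at 37 C; add LiveBLAzer, 2 h RT; read fluorescence.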

[18] = p53 small molecule agonists, cell-based qHTS assay with rat liver microsomes (AID 1963578)
In short: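 Metabolic activation is supplied by rat liver microsomes with NADPH (each 0.5 mg/mL final). p53RE-bla cells incubate with compound 16 h at 37 C; reporter activity is measured by LiveBLAzer fluorescence.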

[19] = p53 small molecule agonists, cell-based qHTS assay (AID 1963582; active = well fitted activation curve with a large enough effect in the signal ratio in the repeat runs, not every such curve was filed as active; the % refers to the signal ratio)
In short: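 p53RE-bla reporter cells, compounds added in DMSO after 5 h plating, incubated 16 h at 37 C. Beta-lactamase read via 2 h room-temperature LiveBLAzer B/G FRET substrate, fluorescence intensity.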

[20] = cAMP Responsive Elements (CRE) small molecule agonists, cell-based qHTS assay (AID 1963590)
In short: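 CRE-bla HEK 293T cells, 2,000/well in DMEM with 10% dialyzed FBS and 25 mM HEPES, pre-incubated 18 h at 37 C, then exposed to compound 3 h at 37 C. Beta-lactamase reporter read with LiveBLAzer B/G FRET substrate after 2 h at room temperature.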

Measured: Potency

O=S(=O)(O)O
not listed: [17] | [18] | [19] | [20]
inactive: all other assays above

c1ccc2c(c1)CCCC2
not listed: [6] | [11]
inactive: all other assays above

CCOCN(C(=O)CCl)c1c(C)cccc1CC
not listed: [10] | [12] | [14] | [19] | [20]
inactive: all other assays above

Nc1nc(N)nc(NC2CC2)n1
not listed: [8] | [9] | [10] | [11] | [12] | [17] | [19]
inactive: all other assays above

c1ccc2c(c1)-c1cccc3cccc-2c13
not listed: [14] | [16] | [18]
inactive: all other assays above

Nc1ccc(-c2ccc(N)c(N)c2)cc1N
not listed: [14] | [17] | [18] | [19]
inactive: all other assays above

[P]#[In]
not listed: [6]
inactive: all other assays above

CCOS(=O)(=O)OCC
not listed: [8] | [14] | [17] | [18]
inactive: all other assays above

C=CC1CC=CCC1 (configuration not stated)
not listed: [6] | [14] | [16]
inactive: all other assays above
